About 5,100 (1.5%) of roughly 340,000 compounds were called active.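 The calls were made as follows: active = mean Tm shift, scaled 0 neutral to 100 positive control, at about 1.3% or above, every replicate too (limit read from the data); inconclusive = no clear call, values can overlap the other calls; inactive = the rest.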 Only a selection was taken, and actives are over-represented in it overall.
Target: Fibroblast growth factor 22 (Homo sapiens) (UniProt Q9HCT0)
Assay: FGF22 ligand-induced thermal stabilization – biophysical, thermal shift, single point, FGF22 synaptogenesis inhibitor project, primary screen (AID 651658)
Settings: recombinant FGF22 thermal shift, SYPRO orange fluorescence; at 9.99 µM; active compounds read high; percent of sucrose octasulfate shift, DMSO zero

Chain of Fibroblast growth factor 22 (Homo sapiens) (Q9HCT0 whole entry, looked up): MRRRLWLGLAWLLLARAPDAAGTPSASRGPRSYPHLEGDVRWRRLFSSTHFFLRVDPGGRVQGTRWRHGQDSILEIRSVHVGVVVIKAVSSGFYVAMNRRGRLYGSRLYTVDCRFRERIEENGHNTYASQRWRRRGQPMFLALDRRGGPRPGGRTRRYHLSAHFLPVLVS

SMILES	activity (Tm shift, normalised)
O=C(CN1C(=O)S/C(=C\c2ccccc2F)C1=O)NCCCn1ccnc1	-0.15% (inactive)
COc1ccc(NC(=O)N(C)C[C@@H]2Oc3ccc(NS(=O)(=O)c4ccc(Cl)cc4)cc3C(=O)N([C@H](C)CO)C[C@@H]2C)cc1	0.119% (inactive)
C[C@H](CO)N1C[C@H](C)[C@H](CN(C)Cc2ccc(C(=O)Nc3ccccc3N)cc2)Oc2c(NC(=O)Nc3ccccc3)cccc2C1=O	-0.326% (inactive)
O=C(C[C@@H]1CC[C@@H]2[C@H](COC[C@H](O)CN2S(=O)(=O)c2ccccc2F)O1)NCc1ccccc1F	-0.237% (inactive)
C[C@@H]1CN([C@H](C)CO)C(=O)c2cc(NC(=O)Cn3cnnn3)ccc2O[C@@H]1CN(C)C(=O)Nc1ccc2c(c1)OCO2	0.191% (inactive)
Cc1ccc(NC(=O)Cn2c(C)csc2=O)cc1	-0.213% (inactive)
O=C1CN(C(=O)COC(=O)/C=C/c2ccc(F)cc2)c2ccccc2N1	0.119% (inactive)
CN(CCc1ccccc1)C(=O)c1cccc(NC(=O)Cc2ccc([N+](=O)[O-])cc2)c1	-0.076% (inactive)
O=C(CCN1CCCCC1)N[C@H]1CC[C@H](CCNS(=O)(=O)c2ccc(F)cc2)O[C@@H]1CO	0.837% (inactive)
O=C(c1ccc(F)cc1)N1CC2(C1)[C@H](c1ccccc1)[C@@H](CO)N2Cc1ccccn1	-0.271% (inactive)
CC(CC(=O)O)CC(=O)NNC(=O)c1cccc(Br)c1 (centres undefined)	-0.089% (inactive)
CCNC(=O)C[C@@H]1CC[C@@H](NC(=O)NC2CCCCC2)[C@H](CO)O1	-0.281% (inactive)
COc1ccc2c3c(n(C)c2c1)[C@@H](CO)N(Cc1ccncc1)CC31CN(C(=O)C2CCC2)C1	-0.256% (inactive)
Cc1ccc(S(=O)(=O)Nc2nc(C)cc(-n3nc(C)cc3C)n2)cc1	0.134% (inactive)
CCc1noc(C)c1C(=O)OCC(=O)c1ccc(NC(=O)CC(C)C)cc1	-0.332% (inactive)
CN1CCN(C(=O)C[C@H]2CC[C@H]3[C@@H](COC[C@H](O)CN3C(=O)c3ccc(F)cc3)O2)CC1	0.268% (inactive)
C[C@H](CO)N1C[C@H](C)[C@@H](CN(C)Cc2cccnc2)Oc2cc(C#CC3CC3)ccc2S1(=O)=O	-0.495% (inactive)
CC(C)NC(=O)Nc1ccc2c(c1)C(=O)N([C@H](C)CO)C[C@@H](C)[C@@H](CN(C)Cc1ccncc1)O2	0.001% (inactive)
C[C@H](NC(=O)C[C@H]1CC[C@H]2[C@@H](COC[C@H](O)CN2C(=O)Nc2cccc(Cl)c2)O1)c1ccccc1	0.797% (inactive)
CC1CCN(S(=O)(=O)c2ccc3c(c2)n(C)c(=O)n3C)CC1	0.113% (inactive)
N#Cc1cnn2cc(CCN3CCOCC3)c(-c3ccc(F)cc3)nc12	43.1% (active)
C[C@@H]1CN([C@H](C)CO)C(=O)c2c(c3ccccc3n2C)-c2ccccc2CO[C@H]1CN(C)Cc1ccc(F)cc1	0.453% (inactive)
COc1ccc(CN2CCNC(=O)C2CC(=O)N(C)Cc2ccccn2)cc1OC (centres undefined)	0.398% (inactive)
CN(c1ccc2nc3ccccc3c(=O)n2n1)C1CCCCC1	43.9% (active)
N#C[C@@H]1[C@@H](c2ccccc2)[C@@H](CO)N1C(=O)Cc1ccccc1	-0.224% (inactive)

SMILES	activity (Tm shift, normalised)
Cc1ccc2[nH]c(=O)c(CN3CCCCC3)c(-c3ccccc3)c2c1	43.2% (active)
C[C@@H]1CN([C@@H](C)CO)S(=O)(=O)c2ccc(C#CC3(O)CCCC3)cc2O[C@H]1CN(C)C(=O)c1ccncc1	-0.043% (inactive)
COc1ccc(NC(=O)CSc2nnc(Cc3ccccc3)c(=O)n2N)cc1	-0.143% (inactive)
Cc1ccc(SC(C)C(=O)NCc2ccc(F)cc2)cc1 (centres undefined)	43.3% (active)
C[C@H](CO)N1C[C@H](C)[C@H](CN(C)S(=O)(=O)c2ccccc2C#N)OCc2cn(nn2)CCCC1=O	-0.183% (inactive)
COc1ccc(NC(=O)N(C)C[C@@H]2OCCCC[C@@H](C)Oc3ccc(NC(=O)C4CCCCC4)cc3C(=O)N([C@@H](C)CO)C[C@@H]2C)cc1	-0.291% (inactive)
COCC#Cc1ccc([C@H]2[C@H]3CN(Cc4ccncc4)CCCCN3[C@H]2CO)cc1	0.633% (inactive)
CO[C@@H]1CN(C)C(=O)c2cc(NS(=O)(=O)c3cccc(F)c3)ccc2OC[C@@H](C)NC[C@@H]1C	-0.14% (inactive)
C[C@@H]1CN([C@H](C)CO)S(=O)(=O)c2ccc(-c3ccncc3)cc2O[C@H]1CN(C)S(=O)(=O)c1ccccc1F	-0.04% (inactive)
COc1ccccc1-c1cnc2c(c1)C(=O)N([C@@H](C)CO)C[C@H](C)[C@H](CN(C)CC1CCOCC1)O2	0.358% (inactive)
C[C@H]1CN([C@@H](C)CO)C(=O)c2c(c3ccccc3n2C)-c2ccccc2CO[C@@H]1CN(C)Cc1ccc2c(c1)OCCN2C	-0.115% (inactive)
O=C(Cc1ccccc1)N1CC2(C1)[C@H](c1ccccc1)[C@@H](CO)N2C(=O)c1cccnc1	-0.085% (inactive)
CC(C)c1cc(N=O)cc(C(C)C)c1O	-0.097% (inactive)
CCN(c1ccccc1)S(=O)(=O)c1ccc(N)cc1	-0.161% (inactive)
CN1C(=O)c2cc(NC(=O)c3ccc(F)cc3)ccc2OC[C@H]2O[C@H](CC(=O)N3CCOCC3)CC[C@@H]21	-0.26% (inactive)
O=C(N/N=C/c1c[nH]c2ccccc12)c1cc2ccccc2o1	2.21% (active)
Cc1ccc(NC(=O)C(c2ccccc2)N2CCN(C(=O)c3ccco3)CC2)cc1 (centres undefined)	-0.162% (inactive)
CC(C)NC(=O)N1C[C@@H]2[C@H](c3ccccc31)[C@H](CO)N2C(=O)c1ccccn1	16.8% (active)
C[C@@H]1CN([C@@H](C)CO)S(=O)(=O)c2ccc(/C=C/c3ccccc3)cc2O[C@H]1CN(C)C(=O)C1CC1	-0.835% (inactive)
Cc1cc(C)cc(N(CC(=O)NC2CCCC2)C(=O)CCC(=O)Nc2cc(C)on2)c1	-0.343% (inactive)
N#C/C(=C/c1ccc(N2CCCCC2)o1)C(=O)NCCc1c[nH]c2ccccc12	-0.174% (inactive)
COc1cc(C)ccc1OCC(=O)OCC(=O)c1ccc[nH]1	43.3% (active)
O=C(C[C@H]1C[C@@H]2c3cc(NS(=O)(=O)c4ccc(F)cc4)ccc3O[C@@H]2[C@@H](CO)O1)NCc1cccc(F)c1	-0.007% (inactive)
C[C@H](CO)N1C[C@H](C)[C@H](CN(C)S(=O)(=O)c2cccs2)Oc2c(NC(=O)Nc3ccc4c(c3)OCO4)cccc2C1=O	-0.125% (inactive)
CC(C)NC(=O)N1[C@@H]2c3ccc(-c4ccc(F)cc4)c(=O)n3C[C@@H]2[C@@H](CO)[C@@H]1C(=O)N1CCOCC1	-0.32% (inactive)

SMILES	activity (Tm shift, normalised)
COCCn1c(Cc2cccn2C)nnc1SCC(=O)Nc1nccs1	0.285% (inactive)
CO[C@@H]1CN(C)C(=O)c2ccc(NC(=O)Nc3cc(Cl)cc(Cl)c3)cc2OC[C@H](C)NC[C@H]1C	-0.905% (inactive)
COc1cccc(CNC(=O)c2n[nH]c3ccccc23)c1	0.239% (inactive)
Cn1c2c(c(=O)n(C)c1=O)C(c1cccc(F)c1)C(C#N)=C(N)O2 (centres undefined)	-0.167% (inactive)
COc1cccc(CN2CC3(CN(Cc4ccccn4)C3)c3c([nH]c4cc(OC)ccc34)[C@@H]2CO)c1	0.052% (inactive)
COc1cccc(CNC(=O)C[C@@H]2C=C[C@@H](NC(=O)C3CCC3)[C@@H](CO)O2)c1	0.068% (inactive)
C[C@H]1CN([C@@H](C)CO)C(=O)c2cc(N(C)C)ccc2O[C@@H]1CN(C)Cc1ccccc1	0.118% (inactive)
OC[C@H]1[C@H](c2ccc(-c3ccccc3F)cc2)[C@H]2CN(Cc3cncnc3)CCCCN21	0.4% (inactive)
O=C(NC(=S)N1CCc2ccccc21)c1ccco1	0.306% (inactive)
Cc1ccc(NC(=O)c2cccnc2C(=O)Nc2ccc(C)cc2)cc1	0.363% (inactive)
O=C(COC(=O)c1cc2c(s1)CCCC2)NCc1ccccc1Cl	2.24% (active)
CCCCN1CC(N2CCN(Cc3cccc(C)c3)CC2)CS1(=O)=O (centres undefined)	1.92% (active)
CN1c2ccc(C#Cc3cccnc3)cc2[C@H]2[C@H](CCN2S(=O)(=O)c2ccccc2)[C@@H]1CO	-0.293% (inactive)
S=C(Nc1ccc(Br)cc1Cl)N1CCC2(CC1)OCCO2	43.8% (active)
CCCC#Cc1ccc([C@H]2[C@H](CO)N3CCCCN(C(=O)c4ccc5c(c4)OCO5)C[C@@H]23)cc1	0.555% (inactive)
O=C(COC(=O)c1ccc2c(c1)OCCO2)NCc1ccccc1Cl	-0.43% (inactive)
O=C(CN1C(=O)NC2(CCCCCC2)C1=O)NCc1ccc(F)cc1	0.013% (inactive)
COc1ccc(-n2c(C)cc(C(=O)COC(=O)c3cc(OC)c(OC)cc3NC(=O)c3cccs3)c2C)cc1	43.4% (active)
Cc1ccccc1-c1cnc2c(c1)C(=O)N([C@H](C)CO)C[C@@H](C)[C@H](CN(C)C(=O)c1cccnc1)O2	0.163% (inactive)
Cc1cc(NS(=O)(=O)c2ccc(NC(=O)c3cccc(OC(F)F)c3)cc2)nc(C)n1	0.163% (inactive)
Brc1cc(/C=N/n2cnnc2)oc1Br	-0.235% (inactive)
COc1cccc(/C=N/Nc2cc(C)nc(-c3ccccc3O)n2)c1O	43% (active)
CN(C)C(CNC(=O)Cc1ccc([N+](=O)[O-])cc1)c1ccccc1 (centres undefined)	42.9% (active)
CNC[C@@H]1Oc2ccc(NC(=O)C3CCCCC3)cc2CC(=O)N([C@@H](C)CO)C[C@H]1C	0.125% (inactive)

— PubChem BioAssay AID651658 (Broad Institute, 2012)
